Data from PubChem BioAssay.
Activity calls are given as the source filed them.

Legend:
[1] = tested on: Plasmodium falciparum Sir2 (PF13_0152, Sir2A); assay: Plasmodium falciparum Sir2A binding compounds – biochemical, small-molecule microarray, 635 nm fluorescence, primary screen (AID 1098); conditions: fluorescence 635 nm, higher = more signal;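 also: score merges spot fluorescence intensity with its signal-to-noise ratio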
[2] = probe aDKK1 binding to arrayed compounds – biochemical, biotinylated probe, 635/667 nm fluorescence, primary screen (AID 1099); conditions: small-molecule microarray, higher = more signal;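 also: score merges 667nm spot fluorescence with signal to noise across triplicate slides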
[3] = probe aCHRDL2 binding to arrayed compounds – biochemical, biotinylated probe, 635/667 nm fluorescence, primary screen (AID 1100); conditions: small-molecule microarray, higher = more signal
[4] = change in splice reporter luminescence, either direction, cell-based, HEK293, spliceosome inhibition project, primary screen (AID 1101); conditions: HEK293 splicing luciferase reporter, 24 h, higher = more signal, called active from +8 up or from −8 down;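 also: HEK293 cells carrying a splicing-competent luciferase reporter gene; test concentration not given here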
[5] = target: Fibroblast growth factor 10 (Homo sapiens) (UniProt O15520); assay: compounds binding fibroblast growth factor 10 – biochemical, small-molecule microarray, 635 nm fluorescence, primary screen (AID 1102); conditions: FGF10 binding, fluorescence 635 nm, higher = more signal
[6] = tested on: glycogen synthase kinase-3 (GSK3A per assay name; protocol says GSK3B); assay: compounds binding glycogen synthase kinase-3 – biochemical, small-molecule microarray, 635 nm fluorescence, GSK3A, primary screen (AID 1103); conditions: fluorescence 635 nm, higher = more signal; also: the record names both GSK3A and GSK3B
[7] = target: Epidermal growth factor receptor (Homo sapiens) (UniProt P00533); assay: compounds binding epidermal growth factor receptor – biochemical, small-molecule microarray, 635 nm fluorescence, primary screen (AID 1104); conditions: EGFR binding, higher = more signal;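 also: score merges 667 nm emission intensity with spot signal to noise over triplicate slides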
[8] = target: Follistatin-related protein 3 (Homo sapiens) (UniProt O95633); assay: compounds binding follistatin-related protein 3 – biochemical, small-molecule microarray, 635 nm fluorescence, primary screen (AID 1105); conditions: FSTL3 binding, higher = more signal;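 also: score merges emission near 667 nm and signal to noise per printed spot across three slides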
[9] = target: Dickkopf-related protein 1 (Homo sapiens) (UniProt O94907); assay: small molecules binding DKK1 protein – biochemical, small-molecule microarray, 635 nm fluorescence scan, primary screen (AID 1106); conditions: higher = more signal;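 also: score merges emission near 667 nm with signal to noise over three replicate slides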
[10] = tested on: Inhibin beta A chain (activin A); assay: small molecules binding activin A – biochemical, small-molecule microarray, 635 nm fluorescence scan, primary screen (AID 1107); conditions: INHBA, higher = more signal;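 also: mouse activin A protein probed at 4.33 µg/mL on printed slides; score merges bound-protein fluorescence near 667 nm with spot signal-to-noise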
[11] = tested on: Human papillomavirus type 1a protein E7 (residues 44-93); assay: small molecules binding HPV E7 44-93 – biochemical, small-molecule microarray, residues 44-93, 635 nm fluorescence, primary screen (AID 1108); conditions: fluorescence 635 nm, higher = more signal;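 also: E7 fragment applied at 1 µg/mL in TBST for 1 h at 4 C; score combines spot fluorescence with its signal to noise ratio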
[12] = hepatitis C replication reporter changes, two-sided – Huh7 cells, luciferase reporter, HCV replication inhibitor project, primary screen (AID 1109); conditions: Huh7 HCV replicon luciferase reporter, 48 h; higher = more signal;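 also: huh7 hepatoma cells harbouring a luciferase neomycin HCV replicon reporter; luciferase luminescence as measure of HCV replicon replication; test concentration not given here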
[13] = target: Left-right determination factor 2 (Homo sapiens) (UniProt O00292); assay: small molecules binding LEFTY2 protein – biochemical, small-molecule microarray, 635 nm fluorescence scan, primary screen (AID 1110); conditions: higher = more signal
[14] = target: Calmodulin-1 (Homo sapiens) (UniProt P0DP23); assay: small molecules binding calmodulin-1 with EGTA – biochemical, small-molecule microarray, Cy5-labelled CALM1, profiling panel (AID 1111); conditions: Cy5-CALM1 binding fluorescence, higher = more signal;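 also: labelled calmodulin applied in Tris saline Tween buffer holding calcium plus EGTA and DTT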
[15] = target: Calmodulin-1 (Homo sapiens) (UniProt P0DP23); assay: small molecules binding Ca-loaded calmodulin-1 – biochemical, small-molecule microarray, Cy5-labelled CALM1, plus calcium, artefact control for SMM control-protein annotation, profiling panel (AID 1112); conditions: Cy5-CALM1 binding fluorescence, higher = more signal;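 also: score merges spot fluorescence with signal to noise from triplicate slides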
[16] = probe aWnt5a binding to arrayed compounds – biochemical, biotinylated probe, 635/667 nm fluorescence, primary screen (AID 1113); conditions: small-molecule microarray, higher = more signal;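 also: score merges 667 nm fluorescence intensity with signal-to-noise per printed feature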
[17] = probe aShh binding to arrayed compounds – biochemical, biotinylated probe, 635/667 nm fluorescence, primary screen (AID 1114); conditions: small-molecule microarray, higher = more signal;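 also: probe is biotin-labelled aShh protein from a stem cell growth factor screen; measures binding of labelled protein to compounds printed on the slide; score merges feature fluorescence at 667 nm with signal-to-noise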
[18] = probe aNog binding to arrayed compounds – biochemical, biotinylated probe, 635/667 nm fluorescence, primary screen (AID 1115); conditions: small-molecule microarray, higher = more signal;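 also: probe is biotinylated aNog protein used at 0.15 µg/mL for 1 h at 4 C; z-score combines 667 nm fluorescence of each spot with its signal to noise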
[19] = target: Torsin-1A-interacting protein 1 (Homo sapiens) (UniProt Q5JTV8); assay: compound microarray binding of lysate hLAP1 – cell lysate, small-molecule microarray, COS7 lysate, 635/667 nm fluorescence, primary screen (AID 1116); conditions: 635 nm fluorescence, higher = more signal
[20] = target: Alpha-bungarotoxin (Bungarus multicinctus) (UniProt P60615); assay: compounds binding labelled alpha-BTX control protein – biochemical, small-molecule microarray, Alexa647 label, 635/667 nm fluorescence, artefact control for SMM control protein annotation, profiling panel (AID 1117); conditions: alpha-BTX-A647 binding fluorescence, higher = more signal
Chain of Alpha-bungarotoxin (Bungarus multicinctus) (P60615 whole entry, looked up): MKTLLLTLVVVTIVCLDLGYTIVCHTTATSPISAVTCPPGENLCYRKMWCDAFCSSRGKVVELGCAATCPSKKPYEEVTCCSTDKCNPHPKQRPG

Chain of Fibroblast growth factor 10 (Homo sapiens) (O15520 whole entry, looked up): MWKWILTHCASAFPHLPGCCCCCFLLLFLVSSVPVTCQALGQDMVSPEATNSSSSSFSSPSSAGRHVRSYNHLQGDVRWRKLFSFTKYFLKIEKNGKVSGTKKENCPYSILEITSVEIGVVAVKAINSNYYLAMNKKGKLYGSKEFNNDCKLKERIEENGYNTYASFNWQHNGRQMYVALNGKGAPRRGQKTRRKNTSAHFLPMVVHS
Chain of Dickkopf-related protein 1 (Homo sapiens) (O94907 whole entry, looked up): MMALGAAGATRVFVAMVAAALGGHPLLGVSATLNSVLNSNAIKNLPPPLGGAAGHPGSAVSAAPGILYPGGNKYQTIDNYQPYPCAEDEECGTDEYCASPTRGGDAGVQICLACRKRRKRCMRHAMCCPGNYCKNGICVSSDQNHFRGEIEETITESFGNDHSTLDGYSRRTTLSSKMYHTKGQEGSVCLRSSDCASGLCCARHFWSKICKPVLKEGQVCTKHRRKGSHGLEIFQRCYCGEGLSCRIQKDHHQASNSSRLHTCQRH
Chain of Epidermal growth factor receptor (Homo sapiens) (P00533 whole entry, looked up): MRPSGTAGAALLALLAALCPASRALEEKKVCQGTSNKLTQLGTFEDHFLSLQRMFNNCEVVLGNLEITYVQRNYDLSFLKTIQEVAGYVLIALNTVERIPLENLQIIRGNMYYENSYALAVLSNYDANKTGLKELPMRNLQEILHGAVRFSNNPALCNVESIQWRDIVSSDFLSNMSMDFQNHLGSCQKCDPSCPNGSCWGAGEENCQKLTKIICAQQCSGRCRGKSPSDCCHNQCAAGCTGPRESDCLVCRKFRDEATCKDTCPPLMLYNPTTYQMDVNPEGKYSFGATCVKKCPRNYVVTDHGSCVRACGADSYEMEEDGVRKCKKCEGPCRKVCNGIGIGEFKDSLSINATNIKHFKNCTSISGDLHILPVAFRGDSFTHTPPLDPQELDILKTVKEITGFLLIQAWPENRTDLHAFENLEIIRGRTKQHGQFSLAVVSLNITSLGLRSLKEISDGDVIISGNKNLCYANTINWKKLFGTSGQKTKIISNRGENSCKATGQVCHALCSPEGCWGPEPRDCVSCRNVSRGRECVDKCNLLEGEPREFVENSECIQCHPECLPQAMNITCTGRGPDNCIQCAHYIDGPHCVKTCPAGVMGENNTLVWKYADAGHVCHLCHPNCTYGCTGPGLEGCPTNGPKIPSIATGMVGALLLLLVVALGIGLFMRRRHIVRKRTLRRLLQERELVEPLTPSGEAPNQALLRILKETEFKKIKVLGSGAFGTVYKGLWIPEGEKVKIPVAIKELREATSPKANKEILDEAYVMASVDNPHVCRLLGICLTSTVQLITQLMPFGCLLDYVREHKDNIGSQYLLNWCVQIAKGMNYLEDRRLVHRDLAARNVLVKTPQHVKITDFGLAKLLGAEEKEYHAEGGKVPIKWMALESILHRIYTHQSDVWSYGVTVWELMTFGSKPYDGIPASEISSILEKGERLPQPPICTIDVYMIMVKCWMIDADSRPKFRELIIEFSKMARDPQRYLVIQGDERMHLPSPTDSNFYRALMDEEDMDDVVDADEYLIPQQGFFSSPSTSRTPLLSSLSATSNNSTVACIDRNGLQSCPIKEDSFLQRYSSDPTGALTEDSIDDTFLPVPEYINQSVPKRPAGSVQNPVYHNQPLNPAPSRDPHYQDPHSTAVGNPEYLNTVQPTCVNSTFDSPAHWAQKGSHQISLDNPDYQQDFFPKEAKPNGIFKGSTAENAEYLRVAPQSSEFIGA
Chain of Torsin-1A-interacting protein 1 (Homo sapiens) (Q5JTV8 whole entry, looked up): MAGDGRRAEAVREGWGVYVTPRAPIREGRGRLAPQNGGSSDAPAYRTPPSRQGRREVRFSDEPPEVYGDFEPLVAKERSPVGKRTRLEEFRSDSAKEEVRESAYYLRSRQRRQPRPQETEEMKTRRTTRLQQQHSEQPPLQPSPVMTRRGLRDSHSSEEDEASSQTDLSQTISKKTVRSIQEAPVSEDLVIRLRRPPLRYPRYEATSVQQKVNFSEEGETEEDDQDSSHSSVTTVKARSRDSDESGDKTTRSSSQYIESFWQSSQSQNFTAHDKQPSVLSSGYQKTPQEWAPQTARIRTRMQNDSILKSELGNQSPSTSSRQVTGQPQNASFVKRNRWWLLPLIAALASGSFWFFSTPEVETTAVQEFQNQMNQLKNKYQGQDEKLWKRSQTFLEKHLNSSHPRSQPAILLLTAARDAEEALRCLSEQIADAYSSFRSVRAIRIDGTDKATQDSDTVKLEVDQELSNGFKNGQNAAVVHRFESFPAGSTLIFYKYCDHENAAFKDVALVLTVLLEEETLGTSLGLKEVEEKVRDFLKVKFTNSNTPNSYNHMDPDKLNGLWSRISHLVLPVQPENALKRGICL
Chain of Follistatin-related protein 3 (Homo sapiens) (O95633 whole entry, looked up): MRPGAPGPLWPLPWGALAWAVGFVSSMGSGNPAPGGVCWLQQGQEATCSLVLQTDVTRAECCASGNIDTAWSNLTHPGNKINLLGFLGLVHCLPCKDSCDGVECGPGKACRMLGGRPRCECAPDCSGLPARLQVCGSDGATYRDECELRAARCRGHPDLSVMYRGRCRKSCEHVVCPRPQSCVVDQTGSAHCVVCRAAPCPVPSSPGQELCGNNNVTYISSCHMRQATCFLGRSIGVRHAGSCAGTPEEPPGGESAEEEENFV
Chain of Left-right determination factor 2 (Homo sapiens) (O00292 whole entry, looked up): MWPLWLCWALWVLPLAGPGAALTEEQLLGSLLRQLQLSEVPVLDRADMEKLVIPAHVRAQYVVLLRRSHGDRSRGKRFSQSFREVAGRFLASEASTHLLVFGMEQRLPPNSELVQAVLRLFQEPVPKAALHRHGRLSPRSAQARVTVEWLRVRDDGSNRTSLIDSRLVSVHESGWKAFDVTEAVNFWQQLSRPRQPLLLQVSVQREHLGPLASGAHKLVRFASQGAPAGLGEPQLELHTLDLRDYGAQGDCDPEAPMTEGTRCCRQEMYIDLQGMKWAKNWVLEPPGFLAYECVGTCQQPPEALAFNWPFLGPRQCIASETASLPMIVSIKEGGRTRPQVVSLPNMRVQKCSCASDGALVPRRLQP

Structure (SMILES) | composite z-score [1] | composite z-score [2] | composite z-score [3] | z-score [4] | composite z-score [5] | composite z-score [6] | composite z-score [7] | composite z-score [8] | composite z-score [9] | composite z-score [10] | composite z-score [11] | z-score [12] | composite z-score [13] | composite z-score [14] | composite z-score [15] | composite z-score [16] | composite z-score [17] | composite z-score [18] | composite z-score [19] | composite z-score [20]
COC(=O)[C@@]1(Cc2ccc(F)cc2)[C@H]2c3cc(C(=O)N(C)C)n(C)c3C[C@H]2CN1C(=O)c1ccccc1 | 0.0911 | 0.903 | 0.885 | -0.84 (inactive) | 0.414 | -0.489 | -0.286 | -0.125 | -0.615 | 0.468 | 0.0469 | -0.275 | -0.21 | 1.1 | 0.815 | 0.0095 | 0.705 | 1.01 | 0.509 | 0.0278
Cc1ccccc1C(O)C1C=CC2C(=O)N(c3ccccc3)C(=O)C2N1Nc1ccccc1 (stereo not given) | 1.37 | 1.01 | 1.25 | -0.00177 (inactive) | 0.96 | 0.65 | 0.0981 | 1.17 | 0.0843 | 1.45 | 0.0932 | 1.31 | 0.256 | 2.12 | 0.585 | 0.0437 | 0.108 | 0.189 | 1.54 | 1.1
CCCC#C[Si](O[C@H](CC)c1cn(Cc2ccccc2)nn1)(C(C)C)C(C)C | 0.524 | 0.109 | -0.263 | -0.539 (inactive) | 0.852 | 0.49 | 0.375 | 1.11 | 0.576 | -0.0374 | 1.29 | -0.283 | 0.631 | -0.0722 | -0.337 | 0.0799 | -0.153 | -0.234 | 0.927 | 1.11
COC(=O)[C@@]1(Cc2ccc(F)cc2)[C@H]2c3cc(C(=O)N(C)C)n(CCc4ccc(O)c(O)c4)c3C[C@H]2CN1C(=O)c1ccccc1 | 0.681 | 0.52 | 0.828 | 0.692 (inactive) | 0.842 | -0.292 | -0.147 | -0.439 | -0.372 | 0.239 | 0.148 | -1.78 | -0.0362 | 0.584 | 0.813 | 0.183 | -0.214 | 0.2 | 1.18 | 0.0055
CC1CC/C=C\[C@H]2OC34C=CCN(CCN5CCOCC5)C(=O)[C@H]3N(CCCO)C(=O)[C@@H]4C2C(=O)O1 (stereo not given in full) | 0.367 | -0.399 | -0.141 | 0.316 (inactive) | -0.188 | -0.0682 | -0.555 | -0.59 | -0.235 | 1.39 | -0.591 | -0.945 | -0.573 | -0.589 | -0.565 | -0.192 | -0.214 | 0.144 | -0.181 | -1.02
Cc1ccc(S[C@]2(C(=O)NC3CC3)CC(=O)N(C(C)C)[C@@H]2c2ccc(CO)cc2I)cc1 | 1.37 | -0.299 | 0.812 | -1.89 (inactive) | 0.377 | -0.122 | -0.638 | 0.101 | -1.37 | 0.318 | 1.17 | -2.21 | -0.792 | -0.462 | -0.0946 | 0.191 | -0.372 | -0.519 | 1.74 | -0.0074
OCCCC1=CC(c2ccc(CN3CCCC3)cc2)N(Cc2cccc(OC(F)(F)F)c2)CC1 (stereo not given) | 0.203 | -0.0082 | 0.983 | -1.35 (inactive) | -0.327 | -0.517 | 0.297 | 0.0596 | 0.0657 | 1.65 | -0.526 | -4.72 | -0.103 | -0.197 | 0.769 | -0.096 | -0.0769 | -0.0898 | 0.779 | -0.371
O=C(NCC(O)CO)[C@@]1(CCS(=O)(=O)c2ccccc2)N=C(c2ccc(OCCCO)cc2)O[C@H]1c1ccccc1 (stereo not given in full) | 1.11 | 1.27 | 0.985 | -0.809 (inactive) | 0.303 | 0.235 | -0.928 | -0.555 | -1.1 | 0.801 | 1.47 | 0.0294 | -1.15 | 1.51 | 1.14 | 0.0676 | 0.181 | 0.0574 | 2.55 | 3.32
Cc1ccc(S[C@]2(C(=O)NC(C)C)CC(=O)N(C3CCCCC3)[C@@H]2c2ccc(CO)cc2I)cc1 | 1.16 | 0.763 | 0.547 | -0.504 (inactive) | 0.612 | 0.621 | -0.242 | 1.19 | 0.205 | 0.0441 | 1.44 | -2.93 | -0.0068 | 0.679 | -0.558 | -0.0721 | -0.0035 | 0.313 | 0.208 | 1.52
C=CCOC(=O)[C@H]1[C@@H]2C(=O)O[C@@H](c3ccccc3)[C@@H](c3ccccc3)N2[C@@H](c2ccc(OCCOC(=O)[C@H]3C[C@H]4C(=O)N[C@@H](CC(C)C)C(=O)N4[C@H]3c3ccc(O)cc3)cc2)[C@]12C(=O)Nc1ccccc12 | 1.58 | 0.0955 | 0.202 | 0.119 (inactive) | 1.47 | 1.34 | 1.41 | 1.4 | 1.54 | 0.509 | 1.42 | -1.75 | 1.44 | 0.538 | -0.273 | 0.0919 | -0.066 | -0.582 | 1.78 | 1.52
COC(=O)[C@@]1(Cc2ccccc2)[C@H]2c3cc(C(=O)N4CCCC4)n(Cc4ccc(OC)c(OC)c4)c3C[C@H]2CN1C(=O)c1ccccc1 | 0.491 | 1.14 | 1.2 | -2.9 (inactive) | 0.971 | 1.06 | 0.122 | 0.985 | -0.823 | 0.763 | 1.44 | -2.27 | -0.737 | 1.39 | 0.852 | 0.421 | 0.853 | 1.85 | 1.38 | 0.315
